# Assay results reported in paper PMC4336329 (PLoS ONE, 2015).
# Among all 310,000 compounds or so, about 14,000 (4.5%) showed an effect of 50% or more. The effect is printed as a negative number. The list comes from a sample in which strong results are over-represented; it also holds similar structures and randomly drawn compounds. *1 amine or outer side, *2 acyl side, *3 side chain or, on linkers, in order; H or OH if unused. Where a SMILES comes first, the peptide text is derived from it. Bridges are numbered along the chain shown (N, C = ends). [ ]: non-standard residue; d: D form. ξ: configuration not given here. hSer(Ph(2-I,4-NO2,6-CO)) = O=C([C@H](CCOc1c(I)cc([N+](=O)[O-])cc1C(=O)[*:3])N[*:1])[*:2]; ξD = NC(CC(=O)O)C(=O)O
# Molecular target: human ether-à-go-go-related gene (hERG) potassium channel (human, UniProt Q12809)
# Test: primary screen, population patch clamp on CHO cells stably expressing hERG; higher = less effect of the substance
# 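Also: peak tail current of the secondary pulse compared with the same well before compound.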
# human ether-à-go-go-related gene (hERG) potassium channel, sequence (Q12809 whole entry, looked up): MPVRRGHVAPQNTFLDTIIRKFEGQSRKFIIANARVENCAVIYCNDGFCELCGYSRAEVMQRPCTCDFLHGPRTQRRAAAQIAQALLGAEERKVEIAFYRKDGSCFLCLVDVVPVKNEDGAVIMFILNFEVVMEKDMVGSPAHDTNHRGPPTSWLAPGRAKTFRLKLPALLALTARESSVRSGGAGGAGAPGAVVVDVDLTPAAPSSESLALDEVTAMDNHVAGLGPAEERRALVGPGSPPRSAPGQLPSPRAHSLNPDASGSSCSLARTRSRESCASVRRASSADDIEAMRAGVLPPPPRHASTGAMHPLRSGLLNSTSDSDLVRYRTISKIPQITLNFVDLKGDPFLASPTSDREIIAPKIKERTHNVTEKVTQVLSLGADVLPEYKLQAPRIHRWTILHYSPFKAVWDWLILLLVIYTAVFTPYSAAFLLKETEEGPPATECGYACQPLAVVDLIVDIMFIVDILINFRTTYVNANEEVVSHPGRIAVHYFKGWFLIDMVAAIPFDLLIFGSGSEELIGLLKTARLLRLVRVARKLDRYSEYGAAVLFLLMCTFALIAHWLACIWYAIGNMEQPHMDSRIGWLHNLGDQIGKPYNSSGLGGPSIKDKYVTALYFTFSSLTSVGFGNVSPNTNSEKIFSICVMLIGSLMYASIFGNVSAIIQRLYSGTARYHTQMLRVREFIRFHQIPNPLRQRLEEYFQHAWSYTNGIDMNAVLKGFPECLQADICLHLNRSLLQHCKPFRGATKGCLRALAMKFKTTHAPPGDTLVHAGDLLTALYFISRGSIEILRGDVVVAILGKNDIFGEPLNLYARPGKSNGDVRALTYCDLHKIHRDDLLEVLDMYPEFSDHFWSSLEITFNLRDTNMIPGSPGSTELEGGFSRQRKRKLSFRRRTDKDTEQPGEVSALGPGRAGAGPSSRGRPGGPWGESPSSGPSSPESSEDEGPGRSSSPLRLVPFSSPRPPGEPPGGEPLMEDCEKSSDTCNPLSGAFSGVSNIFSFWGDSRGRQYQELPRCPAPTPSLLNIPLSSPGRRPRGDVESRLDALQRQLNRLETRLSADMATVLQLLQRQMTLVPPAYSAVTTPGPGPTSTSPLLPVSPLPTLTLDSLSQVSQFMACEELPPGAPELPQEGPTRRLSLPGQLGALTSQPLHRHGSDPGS
row,SMILES,"hERG current change (%, negative = inhibition) at 10uM"
1,Cc1ccc(C2C(C#N)=C(N)OC3=C2C(=O)CC(C)(C)C3)s1 (stereo not drawn),-4.59%
2,COc1ccc(C(=O)C(C)N(C(=O)c2ccc(Cl)cc2Cl)N2C(=O)C3C4C=CC(C4)C3C2=O)cc1 (stereo not drawn),0.401%
3,CC(C)OP(=O)(OC(C)C)/C(C=O)=N\Nc1ccc([N+](=O)[O-])cc1,-55.1%
4,CCOC(=O)c1c(NC(=O)CN2C(=O)NC3(CCCCCC3)C2=O)sc(C)c1-c1ccc(C)cc1,4.24%
5,Fc1ccc(-c2csc3ncnc(N4CCN(c5ccccc5)CC4)c23)cc1,16.2%
6,CN(C)/C=N/c1ncc(C(=O)c2ccccc2)s1,1.48%
7,"NC(=O)C(CC(=O)O)NC(=O)[C@@H]1CCOc2c(I)cc([N+](=O)[O-])cc2C(=O)N[C@@H](CCC(=O)O)C(=O)N[C@@H](CO)C(=O)N1 (stereo partly drawn) (ES[hSer(Ph(2-I,4-NO2,6-CO))][ξD]-NH2; lactam N-3)",-5.73%
8,CCN(CC)S(=O)(=O)c1ccc(S(=O)(=O)N2CCCC2C(=O)O)cc1 (stereo not drawn),-0.323%
9,Cc1nc(NCC(c2ccccc2)N(C)C)c2c(C)c(C)sc2n1 (stereo not drawn),-77.1%
10,Cl.Nc1nc(N2CCN(C(=O)c3ccco3)CC2)nc2ccc(Br)cc12,-59.5%
11,COc1ccc(CCN(C)C2CCCN(C(=O)c3sccc3C)C2)cc1OC (stereo not drawn),-55%
12,CNC(=O)NC(=O)CN1C(=O)NC2(CCOc3ccccc32)C1=O (stereo not drawn),18.9%
13,O=C(CSc1cccc2cccc(Cl)c12)OCC(=O)N1CCN(C(=O)c2ccco2)CC1,-69.2%
14,C=CCc1cccc(CNc2cnc3ccccc3c2)c1O,-4.21%
15,COc1ccc(CCNC(=O)C(C)OC(=O)c2nsc(Cl)c2Cl)cc1OC (stereo not drawn),12.4%
16,O=C(c1cccc(C(F)(F)F)c1)C1CCCN(Cc2ccc(OCCO)cc2)C1 (stereo not drawn),-69.8%
17,NC(=O)CCC(=O)N1CCCC(C(=O)c2ccc(C(F)(F)F)cc2)C1 (stereo not drawn),1%
18,Cc1nn(C)c(=O)n1N(C)c1ncc(C(F)(F)F)cc1Cl,23.8%
19,CC1CCN(C(=O)c2ccc3c(c2)NC(=O)CN3)CC1,8.49%
20,O=C(O)/C(=C\c1cn(-c2ccccc2)nc1-c1cccnc1)NC(=O)c1ccccc1,7.21%
21,COc1cc(/C=N/NC(=O)c2cc3ccccc3cc2O)ccc1OCCN1CCCCC1,-65.9%

row,SMILES,"hERG current change (%, negative = inhibition) at 10uM"
1,Cc1ccc2sc(N3CCN(C(=O)C4=COCCO4)CC3)nc2c1C,-15.6%
2,CNc1nnc(-c2ccncc2)s1,-0.587%
3,Cc1ccc(NC(=O)Cc2noc3ccccc23)c(C)c1,11.2%
4,S=C1NC[C@H](Cc2cccc3ccccc23)N1CC1CCCCC1,10.3%
5,O=C(O)C(=O)O.OCCN(Cc1ccccc1)Cc1ccccc1O,5.17%
6,CCOC(=O)c1[nH]c(Cc2[nH]c(C(=O)OCC)c(C)c2CCC(=O)OC)c(CCC(=O)OC)c1C,3.71%
7,O=C(C1CCCC1)N1CCN=C1SCc1cccc([N+](=O)[O-])c1,-19.3%
8,Cc1csc(NC(=O)Cc2ccccc2[N+](=O)[O-])n1,8.85%
9,O=C1CC(NCc2ccc3c(c2)OCO3)C(=O)N1Cc1ccc2c(c1)OCO2 (stereo not drawn),-4.06%
10,CCOC(=O)C1(CCOc2ccccc2)CCN(Cc2cnc(C)[nH]2)CC1,-48.3%
11,CCn1c(COc2ccc(=O)n(-c3ccccc3)n2)nnc1SCc1ccc(C)cc1,-59.9%
12,CC(=O)N1c2ccc(S(=O)(=O)N(C)c3cc(C)ccc3C)cc2CC1C (stereo not drawn),-8.67%
13,CC1CCCC(NC(=O)CCC(=O)NCc2ccccc2)C1C (stereo not drawn),11.5%
14,O=[N+]([O-])c1ccc(Cl)c(S(=O)(=O)/N=C(/c2ccccc2)N2CCOCC2)c1,3.91%
15,CCCC(=O)Nc1ccc(C(=O)O)cc1NC(=O)CCC,8.09%
16,CCn1c(SCC(=O)N2CCCc3ccccc32)nc2c(c1=O)SC(C)C2 (stereo not drawn),-24.7%
17,CC(Oc1ccc(-c2ccccc2)c(F)c1)c1ccn(S(=O)(=O)c2ccc(F)cc2)n1 (stereo not drawn),16%
18,CC(=O)N1CCN(Cc2nc3cc(NC(=O)c4ccccc4C)ccc3n2C)CC1,10.2%
19,CN1C(=O)CSC1=NCC12CC3CC(CC(C3)C1)C2,-19.6%
20,Cc1cc(OCc2cc(C(=O)N(C)CCCN3CCOCC3)no2)cc(C)c1Cl,-58%
21,O=C(CSc1nc2ccccc2c(=O)n1CCCN1CCOCC1)N1CCN(c2ccccc2)CC1,-70.6%

row,SMILES,"hERG current change (%, negative = inhibition) at 10uM"
1,O=C(CN1CCN(S(=O)(=O)N2CCCCCC2)CC1)Nc1ccc(F)cc1,-74.9%
2,Cc1cc(C(=O)NC2CC2)c2ccccc2n1,19.9%
3,Cc1cc(=O)oc2cc(NC(=O)c3ccccc3C(=O)O)ccc12,15.7%
4,COc1ccc(NC(=O)/C(C#N)=C\c2ccc(OCc3ccc(C(=O)O)cc3)c(OC)c2)cc1,3.69%
5,CCOC(=O)N1CCC(NC(=O)c2cn(-c3ccc(OC)cc3)c(=O)c3ccccc23)CC1,-6.75%
6,CCOC(=O)[C@@H]1[C@H]2COc3ccccc3[C@@H]2N2C(=O)N(c3ccccc3)C(=O)[C@@]12C,11.4%
7,Cc1nc2c(Br)c3nc(C(F)(F)F)[nH]c3c(Br)c2[nH]1,-4.86%
8,Cc1nc2ccccc2c(=O)n1NC(=O)/C=C/c1ccc(Br)cc1,-1.3%
9,CN1C=CC=C/C1=C1\SC(=S)N(N)C1=O,26.4%
10,O=C(O)Cn1c2c(c3ccccc31)CCCC2,7.39%
11,Cc1ccc2nsnc2c1S(=O)(=O)N1CCN(CCc2ccccc2)CC1,-42.6%
12,Cc1[nH]n(-c2ccccc2)c(=O)c1/C=N/n1c(C)nc2ccccc2c1=O,11.8%
13,O=[N+]([O-])c1ccc2c(c1Nc1ccccc1Cl)=NC1(CCCCC1)N=2,3.29%
14,Cc1cccc(-c2ncc(CN3CCN(C4CCCC4)C(CCO)C3)cn2)c1 (stereo not drawn),-46.7%
15,COC(=O)C1=C(c2cccc(C#N)c2)C[C@@H]2CC[C@H]1N2C(=O)N1CCOCC1,6.41%
16,Cc1noc(C)c1S(=O)(=O)Nc1ccc(C(=O)N2CCC(C)CC2)cc1,-4.35%
17,CC(C)(C)NC(=O)Cn1nnc(-c2ccc(Cl)cc2)n1,2.32%
18,Cc1ccc(NC(=O)c2cnccn2)cc1,15.8%
19,COc1cc(-c2nc3ccccn3c2NCC2CCCO2)ccc1O (stereo not drawn),-17.9%
20,COc1ccc(CNC/C=C/c2ccccc2)cc1.Cl,-42.2%
21,COc1ccccc1CN1CC(C(=O)NCCCc2ccc(F)cc2)CCC1=O (stereo not drawn),-41%

row,SMILES,"hERG current change (%, negative = inhibition) at 10uM"
1,CCOC(=O)c1c(CN2CCN(c3ccccc3)CC2)oc2ccc(O)cc12,-4.3%
2,COc1cccc(-c2cc(C(=O)Nc3ccccc3)c3ccccc3n2)c1,8.07%
3,c1ccc2c(Nc3ccc(N4CCOCC4)cc3)nc(N3CCOCC3)nc2c1,-48.5%
4,Oc1ccc(/C=N/Nc2nccnc2Cl)cc1,1.47%
5,COc1cccc(N2CCN(C(=O)CCSCc3ccccc3F)CC2)c1,-57.9%
6,COc1ccc(N2CCN(C(=O)c3ccc(C)c(NC(=O)c4ccco4)c3)CC2)cc1,-74.8%
7,CCN(CC(=O)NCc1cccs1)C(=O)c1ccc(S(=O)(=O)N(CC)c2ccccc2)cc1,-61.4%
8,CCc1noc(C)c1C(=O)NC1CCCc2c1cnn2-c1ccc(C(C)(C)C)cc1 (stereo not drawn),10.2%
9,COc1cc2c(cc1OC)CN(CCOc1ccc(Br)cc1)CC2,-68.8%
10,COc1cc(-c2csc(N3CCOCC3)n2)cc(OC)c1OC,13.3%
11,FC(F)(F)c1cc(-c2cccs2)nc(N2CCOCC2)n1,1.94%
12,COc1ccc(CNC(=O)C[C@H]2C(=O)N(CCc3ccccc3)C[C@@H]2Cc2ccccc2)cc1,-53%
13,CN(CC(=O)Nc1ccccc1C(F)(F)F)C(=O)c1cc2c(s1)CCCCC2,-29.2%
14,Br.CCn1c2c(c(=N)c3ccccc31)CCC2,5.12%
15,CC(Nc1nc(-c2cccc(Br)c2)cs1)c1nc2cc(Cl)c(N3CCCCC3)cc2n1CCOCCO (stereo not drawn),-19.1%
16,O=C(CCCNS(=O)(=O)c1cccc2nsnc12)N1CCCCC1,10.7%
17,COc1ccc2c(c1)cc1n2CCN=C1NN.Cl.O,2.89%
18,Cc1ccccc1CN1CCN(S(=O)(=O)c2ccc(Cl)s2)CC1,3.24%
19,O=C(NCc1cccnc1)c1cc(Sc2ccccc2Cl)nc2ccccc12,-5.45%
20,CCOC(=O)N1CCN(C(=O)c2ccc(CS(=O)(=O)c3ccc(OC)cc3)o2)CC1,-16%
21,CCn1c(O)c(/C(C)=N/N2CCCCC2c2cccnc2)c(=O)[nH]c1=S (stereo not drawn),-55.2%
